KLK7 zymogen act: activates the human kallikrein-7 zymogen; activation, % at 7 µM; P49862; AID 652039; purified proKLK7, EDANS-DABCYL substrate fluorescence; 100% is mature enzyme control, 0% vehicle; 0.9% of 370,000 active;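 active = activation above the mean of all tested compounds plus 3 SD, computed per campaign excluding outliers beyond control limits, cut at about 13% in these data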
ADAM10 inh: inhibits human ADAM10; O14672; recombinant ADAM10, EDANS/DABCYL FRET peptide cleavage, 3 h; inhibition, % at 7 µM; 0.62% of 370,000 active; AID 720582;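 active = inhibition above a per-campaign cutoff equal to the mean of compounds falling between control-based bounds plus 3 SD, cut at about 20% in these data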;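 also: 0% = DMSO wells while the 100% control is not disclosed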
ADAM17 inh: inhibitors of human ADAM17. P78536. recombinant ADAM17, EDANS/DABCYL FRET peptide cleavage. inhibition, % at 6.95 µM. 0.83% of 370,000 active. AID 720648;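 active = inhibition above the mean of compounds lying between control limits plus 3 SD, set per campaign, cut at about 8.5% in these data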;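 also: 0% = DMSO-only wells as the low control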
Target sequence (P78536 215-824 limits assumed): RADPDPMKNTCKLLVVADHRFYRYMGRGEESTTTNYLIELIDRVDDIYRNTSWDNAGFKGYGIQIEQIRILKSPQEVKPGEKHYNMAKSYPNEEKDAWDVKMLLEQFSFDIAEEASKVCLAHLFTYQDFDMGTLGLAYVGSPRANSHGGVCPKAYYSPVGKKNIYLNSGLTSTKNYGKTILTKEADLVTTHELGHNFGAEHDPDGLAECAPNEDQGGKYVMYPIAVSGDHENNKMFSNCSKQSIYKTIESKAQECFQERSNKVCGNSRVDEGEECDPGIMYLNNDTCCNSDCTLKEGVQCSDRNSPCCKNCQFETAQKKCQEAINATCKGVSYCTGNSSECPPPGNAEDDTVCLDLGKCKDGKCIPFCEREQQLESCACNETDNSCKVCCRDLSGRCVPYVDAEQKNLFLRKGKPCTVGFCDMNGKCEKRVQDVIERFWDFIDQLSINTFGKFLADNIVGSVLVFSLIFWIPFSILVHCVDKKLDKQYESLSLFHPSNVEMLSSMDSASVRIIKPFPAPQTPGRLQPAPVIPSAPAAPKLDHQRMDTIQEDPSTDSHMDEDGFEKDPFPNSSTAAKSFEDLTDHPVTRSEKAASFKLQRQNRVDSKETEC
PLCb3 inh: PLC-beta3 (human) inhibition, primary screen. Q01970. 0.18% of 370,000 active. AID 720704. Purified PLC-beta3, fluorogenic substrate, fluorescence. inhibition, % at 12.2 µM; in the data active = inhibition above about 11%;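 also: 0% = median of compound wells on plate and 100% = full blocker control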
PLCg1 inh: PLC-gamma1 (human) inhibition, primary screen; P19174; purified PLC-gamma1, fluorogenic substrate, fluorescence; inhibition, % at 12.2 µM; 0.84% of 370,000 active; in the data active = inhibition above about 9.5%
KLK7 act conf: proKLK7 activation, confirmation | shares compounds with KLK7 zymogen act | purified proKLK7, EDANS-DABCYL substrate fluorescence; scaled: vehicle 0, mature enzyme 100 | activation, % at 7 µM | 68% of 3,200 active | AID 686949;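 active = activation, as change over the incubation, above the mean of all tested compounds plus 3 SD, cut at about 13% in these data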
EDANS-DABCYL int: fluorescence interference counter-screen for KLK7 activators; shares compounds with KLK7 zymogen act; activation, % at 7 µM; 80% of 3,200 active; EDANS-DABCYL substrate fluorescence interference, no enzyme, 4 h; solvent 0%, active enzyme control 100%;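 active = activation above the all-compound mean plus 3 SD, ignoring values outside control-based bounds, cut at about 4.8% in these data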;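 also: value is the 4 h activation minus the activation read at time zero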
* marks the source's active call; other numbers are inactive results; i = inactive; · = no result shown. Shown are actives, neighbours in structure and some others; about 2.9% of the full set was active somewhere.

SMILES	KLK7 zymogen act	ADAM10 inh	ADAM17 inh	PLCb3 inh	PLCg1 inh	KLK7 act conf	EDANS-DABCYL int
COCC(=O)N1CCC(C(=O)NCC2COc3ccccc3O2)CC1 (stereo not drawn)	-0.7	-5.2	-1.8	-0.3	-0.3	·	·
C=C(C)Cn1c2ccc(NC(=O)CCOCC)cc2c(=O)n1C	24.2*	i	i	-458.2	-326.1	19.1*	21.6*
N#Cc1c(N)n(CCc2ccc(F)cc2)c2nc3ccccc3nc12	31.9*	i	i	i	i	-48.2	-67.5
Cc1ccc(CN2C(=O)c3ccccc3NC2c2ccccn2)cc1 (stereo not drawn)	3.7	i	-211.7	-208.8	-170.6	·	·
COc1ccc(CN2C(C(=O)NC3CCCC3)CSCCS2(=O)=O)cc1 (stereo not drawn)	-0.1	-2.8	-5.7	1.8	3.7	·	·
O=C(NCc1ccncc1)c1ccc(S(=O)(=O)Nc2ccccc2)cc1	0.0	-5.3	-5.6	-7.8	0.2	·	·
COCCN1C=C(C(=O)OC)C(c2ccc(Cl)cc2)C(C(=O)OC)=C1	31.4*	i	i	i	i	-71.3	-70.9
CC(=O)N[C@@H]1C[C@@H]2O[C@H](CO)CC[C@@H]2O[C@@H]1CCc1ccc(C#CC2(O)CCCC2)cc1	0.1	-1.4	-0.7	1.0	0.5	·	·
CC(C)CCNC(=O)c1cc2c(=O)n3ccccc3nc2s1	63*	i	i	i	i	33*	41*
Cc1cccc(-n2c(O)c(C=Nc3ccc(O)cc3)c3ccccc3c2=O)n1	17.8*	-76.4	-17.9	-69.8	-59.0	22.8*	23.2*
COc1ccccc1C(=O)C1CCCN(Cc2cccc(OCCO)c2)C1 (stereo not drawn)	0.8	-1.8	-4.0	-9.5	-0.7	·	·
Cc1ccc(-n2nc3ccc(N)cc3n2)c(C)c1	40.1*	i	-228.1	i	i	76.6*	76.3*
O=C(CCS(=O)(=O)c1ccccc1)N1CCCc2ccccc21	-0.1	-10.6	-1.3	-7.7	-0.4	·	·
CNc1nc(-c2ccccc2)c2sccc2n1	26.5*	i	-434.5	-427.2	-338.9	16.1*	20.2*
CN(Cc1ccc(F)cc1)C(=O)c1cccc(NS(=O)(=O)c2ccccc2)c1	0.7	-7.0	-3.9	-5.8	0.8	·	·
CC(=O)NS(=O)(=O)c1ccc2sc(C)nc2c1	-0.8	-6.0	-2.4	-5.8	-3.7	·	·
COC(=O)c1cc(NC(=O)CC(=O)c2cccc(N)c2)cc(C(=O)OC)c1	15.3*	-26.8	-6.5	-21.8	-20.5	-1.3	-0.1
CCCCOCCCNC(=O)C[C@@H]1C[C@@]2(C(=O)OCC)CCC=C2N(Cc2ccc3c(c2)OCO3)C1=O	0.3	1.5	1.1	2.8	3.0	·	·
CCCCC[n+]1cccc2c3ccccc3ccc21	26.4*	i	-347.0	-228.1	-209.8	15.7*	17.1*
C[C@H](CO)N1C[C@H](C)[C@H](CN(C)S(=O)(=O)c2cn(C)cn2)Oc2ccc(NC(=O)Nc3ccc(C(F)(F)F)cc3)cc2CC1=O	-0.2	14.9	8.3	4.5	0.9	·	·
CC1CCN(c2nc3ccccn3c(=O)c2C=O)CC1	0.0	3.3	1.9	-0.2	0.0	·	·
CCCC1C2CN(C(C)C)CC=C2C(C#N)=C(N)C1(C#N)C#N (stereo not drawn)	23.5*	i	-267.8	i	i	11.5	13.9*
COC(=O)C12C=C3CC(C)=C3C(=O)N1Cc1[nH]c3ccccc3c1C2 (stereo not drawn)	4.4	-100.3	-27.6	-112.8	-83.0	·	·
CNc1nc2sc3c(c2c(=O)n1C)CC(C)(C)SC3	23.2*	i	i	-435.2	-366.4	1.1	2.0
O=S(=O)(Nc1nc2ccccc2s1)c1ccc(Cl)s1	-0.8	3.0	-0.9	-4.8	-2.7	·	·
Nc1nc2ncccc2cc1C(=O)NCCc1cccs1	23.6*	i	-477.2	-360.4	-250.7	21.6*	27.6*
NS(=O)(=O)c1ccc(NCc2ccccc2OCc2ccc(F)cc2)cc1	-0.2	10.0	4.4	-0.9	0.3	·	·

Screens deposited in PubChem BioAssay by The Scripps Research Institute Molecular Screening Center.
